Where “and” joins values, the source holds several entries; their conditions need not be identical. Equal entries are not always repeated. Inconclusive results are not listed. The source holds several records for some structures; these can differ, active in one and inactive in another. Calls of active or inactive are those of the source. The calls were made as follows, unless noted: active = hit-call score of the fitted dose curve at least 0.9, where 1 is the maximum; inactive = score below 0.9.
Columns and labels:
[1] = molecular target: Nuclear respiratory factor 1 (Homo sapiens) (UniProt Q16656); test: ATG_NRF1_CIS: Attagene CIS-FACTORIAL HepG2 Assay for human Nuclear Respiratory Factor 1 (NRF1) Orphan Gene (AID 2282987); settings: HepG2 NRF1 cis-element reporter, Attagene multiplex; actives raise or lower the signal
Summary of the method: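 Endogenous NRF1-driven reporter transcription measured in transiently transfected human HepG2 liver cells. Readout: reporter mRNA by RT-PCR and capillary electrophoresis with fluorescence detection, 24 h post-dosing. Gain or loss of signal fitted relative to DMSO baseline.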

[2] = ATG_NFI_CIS: Attagene CIS-FACTORIAL HepG2 Assay for human Nuclear Factor I (NFI) (AID 2282989); settings: HepG2 cis-regulatory reporter, NFI response element transcription; actives raise or lower the signal
Summary of the method: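 Reporter transcription driven by endogenous transcription factors in HepG2 cells; 24 h treatment. Quantitation by labelled RT-PCR fragments on capillary electrophoresis, gain- or loss-of-signal relative to DMSO.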

[3] = molecular target: Myc proto-oncogene protein (Homo sapiens) (UniProt P01106); test: ATG_Myc_CIS: Attagene CIS-FACTORIAL HepG2 Assay for human Myelocytomatosis (Myc) Proto-Oncogene Transcription Factor (AID 2282990); settings: HepG2, Attagene cis-reporter transcription factor activity; actives raise or lower the signal
Summary of the method: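 Fluorescence intensity of reporter-specific cDNA fragments, separated by capillary electrophoresis, gives the signal. Transfected HepG2 cells carrying cis-promoter reporter constructs are incubated with compound for 24 h; DMSO serves as baseline.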

[4] = ATG_NF_kB_CIS: Attagene CIS-FACTORIAL HepG2 Assay for human Nuclear Factor Kappa B (NF-kB) (AID 2282991); settings: HepG2 Attagene cis-factorial NF-kB reporter mRNA; actives raise or lower the signal
Summary of the method: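 Read-out: reporter transcript levels quantified by RT-PCR plus capillary electrophoresis of 6-FAM-labelled, HpaI-cut fragments. Transfected HepG2 cells, 24 h compound exposure, endogenous NF-kB-driven cis element; gain or loss scored versus DMSO.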

[5] = ATG_NRF2_ARE_CIS: Attagene CIS-FACTORIAL HepG2 Assay for human Nuclear Factor Erythroid 2 Related Factor 2 (NFR2) response to Antioxidant Response Elements (ARE) (AID 2282992); settings: HepG2 Attagene ARE/NRF2 reporter, transcription factor activity; actives raise or lower the signal
Summary of the method: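 Multiplexed reporter mRNA profiling in HepG2 after a 24 h chemical exposure. Curves fitted in both directions relative to DMSO negative control.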

[6] = ATG_Oct_MLP_CIS: Attagene CIS-FACTORIAL HepG2 Assay for human Octamer-Binding Transcription Factor (Oct) (AID 2282993); settings: HepG2 Attagene cis-factorial Oct reporter, mRNA; actives raise or lower the signal
Summary of the method: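 Transfected HepG2 cells, 24 h treatment. Reporter mRNA quantified by RT-PCR–capillary electrophoresis; bidirectional fitting against DMSO.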

[7] = molecular target: Cellular tumor antigen p53 (Homo sapiens) (UniProt P04637); test: ATG_p53_CIS: Attagene CIS-FACTORIAL HepG2 Assay for human p53 Transcription Factor (AID 2282994); settings: HepG2 p53 cis-element reporter, Attagene mRNA; actives raise or lower the signal
Summary of the method: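 Multiplexed reporter mRNA assay in human HepG2 liver cells; cis-regulated units report endogenous factor activity. Values come from bidirectional curve fitting against DMSO negative control after 24 h treatment.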

[8] = BSK_3C_TissueFactor: BioMAP Diversity Plus: 3C Assay for Tissue Factor Biomarker Activity (AID 2282997); settings: BioMAP 3C HUVEC, tissue factor biomarker readout; actives raise or lower the signal
Summary of the method: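 Dosing of human umbilical vein endothelial cells preceded a 24 h incubation. Tissue Factor was then read by ELISA, with increases and decreases both scored relative to DMSO controls.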

[9] = BSK_3C_uPAR: BioMAP Diversity Plus: 3C Assay for Urokinase-type plasminogen activator receptor (uPAR) Biomarker Activity (AID 2282998); settings: BioMAP 3C HUVEC, uPAR biomarker ELISA; actives raise or lower the signal
Summary of the method: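 Readout: ELISA for surface uPAR. System: human umbilical vein endothelial primary cells, 24 h after chemical exposure. Analysis: bidirectional fit, DMSO baseline.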

[10] = BSK_4H_Eotaxin3: BioMAP Diversity Plus: 4H Assay for Eotaxin 3 Biomarker Activity (AID 2283000); settings: primary human endothelial cells (HUVEC); actives raise or lower the signal
Summary of the method: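 Human umbilical vein endothelial cells (BSK_4H system) dosed with test chemical; Eotaxin-3 (CCL26) measured by ELISA 24 h after dosing. Bidirectional curve fitting relative to DMSO negative control as baseline.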

[11] = molecular target: human Peroxisome Proliferator-activated Receptor alpha (PPARa), PPARA (gene 5465) (UniProt Q07869); test: ATG_PPARa_TRANS: Attagene TRANS-FACTORIAL HepG2 Assay for human Peroxisome Proliferator-activated Receptor alpha (PPARa) (AID 2283001; active = hit-call score of the fitted dose curve at least 0.9, where 1 is the maximum;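 as to AC50: potency for gain of reporter signal over DMSO so agonist or activator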)
Summary of the method: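 Measures transcriptional activity of an exogenous chimeric PPARa-Gal4 protein in transiently transfected HepG2 cells after 24 h dosing. Reporter mRNA quantified via RT-PCR and capillary electrophoresis; DMSO served as negative control.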

[12] = molecular target: human Peroxisome Proliferator-activated Receptor delta (PPARd), PPARD (gene 5467) (UniProt Q03181); test: ATG_PPARd_TRANS: Attagene TRANS-FACTORIAL HepG2 Assay for human Peroxisome Proliferator-activated Receptor delta (PPARd) (AID 2283002; active = hit-call score of the fitted dose curve at least 0.9, where 1 is the maximum)
Summary of the method: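 Fluorescence from capillary electrophoresis of labelled RT-PCR reporter fragments gives the signal; DMSO sets baseline. Cells: HepG2 transiently carrying GAL4-UAS reporter units plus chimeric nuclear receptor-Gal4 proteins, exposed to chemicals for 24 h.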

[13] = read-out: Intercellular Adhesion Molecule 1 (ICAM1), ICAM1 (gene 3383); test: BSK_3C_ICAM1: BioMAP Diversity Plus: 3C Assay for Intercellular Adhesion Molecule 1 (ICAM1) Biomarker Activity (AID 2283003); settings: primary human endothelial cells (HUVEC); actives raise or lower the signal
Summary of the method: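 Primary human umbilical vein endothelial cells in the BioMAP 3C system were exposed to chemicals for 24 h, then ICAM-1 was quantified by ELISA. Activity was fitted bidirectionally against the DMSO negative control baseline.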

[14] = molecular target: human Retinoic Acid Receptor beta (RARb), RARB (gene 5915) (UniProt P10826); test: ATG_RARb_TRANS: Attagene TRANS-FACTORIAL HepG2 Assay for human Retinoic Acid Receptor beta (AID 2283004; active = hit-call score of the fitted dose curve at least 0.9, where 1 is the maximum)
Summary of the method: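 Induction of reporter mRNA from a chimeric RARb-Gal4 construct was measured by RT-PCR, FAM labelling, HpaI digestion and capillary electrophoresis. Measurements followed 24 h compound treatment of transiently transfected human HepG2 liver cells, with DMSO as baseline.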

[15] = molecular target: Retinoic acid receptor alpha (Homo sapiens) (UniProt P10276); test: ATG_RARa_TRANS: Attagene TRANS-FACTORIAL HepG2 Assay for human Retinoic Acid Receptor alpha (RARa) (AID 2283005; active = hit-call score of the fitted dose curve at least 0.9, where 1 is the maximum)
Summary of the method: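 HepG2 transiently transfected with multiplex GAL4-UAS reporter units including a human RARa–GAL4 chimera; 24 h compound exposure. Reporter mRNA quantified by RT-PCR, 6-FAM labeling and capillary electrophoresis; gain of signal versus DMSO.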

[16] = molecular target: Peroxisome proliferator-activated receptor gamma (Homo sapiens) (UniProt P37231); test: ATG_PPARg_TRANS: Attagene TRANS-FACTORIAL HepG2 Assay for human Peroxisome Proliferator-activated Receptor-gamma (PPARg) (AID 2283007; active = hit-call score of the fitted dose curve at least 0.9, where 1 is the maximum)
Summary of the method: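 Read-out: reporter mRNA induction, detected by fluorescence after RT-PCR and capillary electrophoresis. Transiently transfected human HepG2 liver cells carrying a chimeric NR-Gal4 construct were dosed for 24 h; activity was fitted upward relative to DMSO.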

[17] = molecular target: Nuclear receptor subfamily 1 group I member 2 (Homo sapiens) (UniProt O75469); test: ATG_PXR_TRANS: Attagene TRANS-FACTORIAL HepG2 Assay for human Pregnane X Receptor (PXR) (AID 2283008; active = hit-call score of the fitted dose curve at least 0.9, where 1 is the maximum)
Summary of the method: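 Measures mRNA induction of a GAL4-UAS-driven reporter in human HepG2 cells transiently expressing PXR fused to Gal4, following 24 h treatment. DMSO served as negative control and baseline.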

[18] = BSK_3C_Proliferation: Cell Proliferation Assessment in the BioMAP Diversity Plus: 3C Assay (AID 2283006); settings: primary human endothelial cells (HUVEC);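 as to AC50: potency may reflect either rise or fall in cell number versus DMSO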
Summary of the method: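 Human umbilical vein endothelial cells were grown sub-confluent and exposed to chemical for 48 h, then fixed with 10% TCA and stained with 0.1% sulforhodamine B; absorbance at 560 nm gave relative cell number, fitted bidirectionally against DMSO baseline.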

[19] = molecular target: human Retinoic Acid Receptor gamma (RARg), RARG (gene 5916) (UniProt P13631); test: ATG_RARg_TRANS: Attagene TRANS-FACTORIAL HepG2 Assay for human Retinoic Acid Receptor gamma (RARg) (AID 2283009; active = hit-call score of the fitted dose curve at least 0.9, where 1 is the maximum)
Summary of the method: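 HepG2 cells transiently transfected with multiplexed reporter units expressing chimeric RARg-GAL4 and GAL4-UAS-driven reporters; 24 h compound exposure. Reporter mRNA quantified by RT-PCR with fluorescent labelling and capillary electrophoresis; gain-of-signal fitted relative to DMSO baseline.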

[20] = BSK_3C_VCAM1: BioMAP Diversity Plus: 3C Assay for Vascular cell adhesion molecule 1 (VCAM1) Biomarker Activity (AID 2282999); settings: BioMAP 3C HUVEC, VCAM1 ELISA, cytokine-stimulated; actives raise or lower the signal
Summary of the method: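 Human umbilical vein endothelial cells (3C system), biomarker read by ELISA 24 h after dosing; bidirectional fit against DMSO baseline. Cytotoxicity tracked by SRB total-protein staining in parallel cultures at biomarker time.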

Measured: AC50

Myc proto-oncogene protein (Homo sapiens), sequence (P01106 whole entry, looked up, the tested form may be a part): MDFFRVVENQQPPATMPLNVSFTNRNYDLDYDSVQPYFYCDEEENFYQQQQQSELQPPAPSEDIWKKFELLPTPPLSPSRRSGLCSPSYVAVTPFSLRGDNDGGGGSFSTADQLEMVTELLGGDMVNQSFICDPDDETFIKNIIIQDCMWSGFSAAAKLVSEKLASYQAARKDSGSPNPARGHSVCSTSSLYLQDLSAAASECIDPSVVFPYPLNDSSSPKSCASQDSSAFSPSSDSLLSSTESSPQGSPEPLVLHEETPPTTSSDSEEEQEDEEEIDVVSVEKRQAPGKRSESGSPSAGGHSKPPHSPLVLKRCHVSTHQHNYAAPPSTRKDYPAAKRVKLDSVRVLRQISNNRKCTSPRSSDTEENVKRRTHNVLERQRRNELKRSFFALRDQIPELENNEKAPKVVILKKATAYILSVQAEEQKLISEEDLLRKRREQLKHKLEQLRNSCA
Retinoic acid receptor alpha (Homo sapiens), sequence (P10276 whole entry, looked up, the tested form may be a part): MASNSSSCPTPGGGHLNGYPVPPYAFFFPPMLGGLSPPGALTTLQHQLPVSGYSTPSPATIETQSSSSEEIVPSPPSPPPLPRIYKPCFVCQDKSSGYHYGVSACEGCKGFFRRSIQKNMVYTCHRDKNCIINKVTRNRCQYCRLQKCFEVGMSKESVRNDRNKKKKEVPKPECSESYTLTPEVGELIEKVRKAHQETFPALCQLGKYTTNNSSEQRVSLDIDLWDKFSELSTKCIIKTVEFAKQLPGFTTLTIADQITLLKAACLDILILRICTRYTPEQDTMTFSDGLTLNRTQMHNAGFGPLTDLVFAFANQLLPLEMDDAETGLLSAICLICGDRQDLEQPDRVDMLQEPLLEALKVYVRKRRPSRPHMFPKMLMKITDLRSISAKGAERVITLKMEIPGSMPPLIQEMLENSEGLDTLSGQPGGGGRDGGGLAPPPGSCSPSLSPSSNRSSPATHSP
human Retinoic Acid Receptor gamma (RARg), RARG (gene 5916), sequence (P13631 whole entry, looked up, the tested form may be a part): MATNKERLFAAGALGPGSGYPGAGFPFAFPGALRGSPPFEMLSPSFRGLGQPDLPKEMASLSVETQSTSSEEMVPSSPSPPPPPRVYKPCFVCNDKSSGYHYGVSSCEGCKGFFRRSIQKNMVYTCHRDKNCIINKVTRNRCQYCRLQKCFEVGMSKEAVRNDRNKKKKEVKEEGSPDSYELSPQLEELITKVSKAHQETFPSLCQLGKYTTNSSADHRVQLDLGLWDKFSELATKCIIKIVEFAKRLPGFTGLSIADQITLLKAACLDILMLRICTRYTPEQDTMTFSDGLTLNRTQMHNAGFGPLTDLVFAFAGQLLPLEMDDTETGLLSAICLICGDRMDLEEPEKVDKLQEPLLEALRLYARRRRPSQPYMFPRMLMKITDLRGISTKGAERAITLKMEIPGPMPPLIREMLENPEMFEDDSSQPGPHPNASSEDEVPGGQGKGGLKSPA
Peroxisome proliferator-activated receptor gamma (Homo sapiens), sequence (P37231 whole entry, looked up, the tested form may be a part): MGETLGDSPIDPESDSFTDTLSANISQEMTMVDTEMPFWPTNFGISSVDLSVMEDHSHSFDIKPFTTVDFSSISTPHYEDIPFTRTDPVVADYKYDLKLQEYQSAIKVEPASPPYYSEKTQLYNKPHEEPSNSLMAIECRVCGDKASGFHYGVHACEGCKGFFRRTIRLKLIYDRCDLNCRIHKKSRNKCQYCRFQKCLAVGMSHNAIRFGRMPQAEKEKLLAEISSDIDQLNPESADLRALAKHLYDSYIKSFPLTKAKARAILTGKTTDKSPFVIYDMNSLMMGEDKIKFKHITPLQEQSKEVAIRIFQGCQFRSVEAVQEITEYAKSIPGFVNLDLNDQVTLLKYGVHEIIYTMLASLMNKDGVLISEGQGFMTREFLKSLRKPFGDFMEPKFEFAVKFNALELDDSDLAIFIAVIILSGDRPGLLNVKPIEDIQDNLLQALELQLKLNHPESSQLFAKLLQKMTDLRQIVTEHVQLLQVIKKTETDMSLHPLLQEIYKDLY
human Retinoic Acid Receptor beta (RARb), RARB (gene 5915), sequence (P10826 whole entry, looked up, the tested form may be a part): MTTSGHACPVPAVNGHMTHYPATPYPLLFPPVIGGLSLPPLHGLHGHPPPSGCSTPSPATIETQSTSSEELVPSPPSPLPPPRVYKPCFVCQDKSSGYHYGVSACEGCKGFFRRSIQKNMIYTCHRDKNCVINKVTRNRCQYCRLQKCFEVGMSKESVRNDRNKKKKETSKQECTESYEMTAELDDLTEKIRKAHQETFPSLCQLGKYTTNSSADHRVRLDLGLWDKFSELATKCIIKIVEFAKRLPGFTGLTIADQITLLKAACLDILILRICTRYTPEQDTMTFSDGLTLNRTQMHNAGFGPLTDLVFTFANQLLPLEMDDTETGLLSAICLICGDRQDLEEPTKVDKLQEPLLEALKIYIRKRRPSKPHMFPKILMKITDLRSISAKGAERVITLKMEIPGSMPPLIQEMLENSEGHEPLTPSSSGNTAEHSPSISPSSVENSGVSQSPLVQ
Cellular tumor antigen p53 (Homo sapiens), sequence (P04637 whole entry, looked up): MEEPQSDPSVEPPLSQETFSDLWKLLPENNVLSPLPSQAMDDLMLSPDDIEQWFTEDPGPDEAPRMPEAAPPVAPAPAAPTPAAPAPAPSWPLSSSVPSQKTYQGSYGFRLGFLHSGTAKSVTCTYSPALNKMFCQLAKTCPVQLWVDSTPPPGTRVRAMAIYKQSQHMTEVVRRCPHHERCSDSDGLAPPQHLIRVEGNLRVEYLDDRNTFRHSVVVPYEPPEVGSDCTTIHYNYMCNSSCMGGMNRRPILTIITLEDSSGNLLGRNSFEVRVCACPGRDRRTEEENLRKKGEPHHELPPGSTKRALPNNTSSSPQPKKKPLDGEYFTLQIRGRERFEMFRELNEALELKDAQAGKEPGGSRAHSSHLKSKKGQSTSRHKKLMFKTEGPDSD
Nuclear respiratory factor 1 (Homo sapiens), sequence (Q16656 whole entry, looked up): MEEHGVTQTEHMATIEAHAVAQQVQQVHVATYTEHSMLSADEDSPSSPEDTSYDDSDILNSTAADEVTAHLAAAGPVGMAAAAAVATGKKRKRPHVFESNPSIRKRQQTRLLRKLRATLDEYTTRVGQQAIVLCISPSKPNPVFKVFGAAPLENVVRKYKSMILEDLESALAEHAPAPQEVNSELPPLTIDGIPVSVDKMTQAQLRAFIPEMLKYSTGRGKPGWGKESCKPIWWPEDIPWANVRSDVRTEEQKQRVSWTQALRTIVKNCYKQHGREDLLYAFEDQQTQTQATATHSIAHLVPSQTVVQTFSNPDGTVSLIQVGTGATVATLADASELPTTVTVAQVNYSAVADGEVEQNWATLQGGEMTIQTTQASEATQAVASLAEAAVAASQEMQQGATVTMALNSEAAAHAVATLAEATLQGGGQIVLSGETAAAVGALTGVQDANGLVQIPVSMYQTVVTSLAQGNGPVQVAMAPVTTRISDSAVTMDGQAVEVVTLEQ
human Peroxisome Proliferator-activated Receptor delta (PPARd), PPARD (gene 5467), sequence (Q03181 whole entry, looked up, the tested form may be a part): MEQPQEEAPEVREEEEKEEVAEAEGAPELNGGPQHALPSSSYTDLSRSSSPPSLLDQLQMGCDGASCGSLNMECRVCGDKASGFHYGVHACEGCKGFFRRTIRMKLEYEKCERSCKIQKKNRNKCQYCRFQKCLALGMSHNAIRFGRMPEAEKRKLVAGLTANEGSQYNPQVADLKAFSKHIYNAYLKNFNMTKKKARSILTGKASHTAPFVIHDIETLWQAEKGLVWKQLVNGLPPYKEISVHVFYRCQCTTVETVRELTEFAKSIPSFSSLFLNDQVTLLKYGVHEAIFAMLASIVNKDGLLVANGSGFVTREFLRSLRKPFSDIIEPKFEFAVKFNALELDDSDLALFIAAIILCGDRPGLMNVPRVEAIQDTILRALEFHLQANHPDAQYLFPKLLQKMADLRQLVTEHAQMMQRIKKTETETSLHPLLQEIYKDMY
human Peroxisome Proliferator-activated Receptor alpha (PPARa), PPARA (gene 5465), sequence (Q07869 whole entry, looked up, the tested form may be a part): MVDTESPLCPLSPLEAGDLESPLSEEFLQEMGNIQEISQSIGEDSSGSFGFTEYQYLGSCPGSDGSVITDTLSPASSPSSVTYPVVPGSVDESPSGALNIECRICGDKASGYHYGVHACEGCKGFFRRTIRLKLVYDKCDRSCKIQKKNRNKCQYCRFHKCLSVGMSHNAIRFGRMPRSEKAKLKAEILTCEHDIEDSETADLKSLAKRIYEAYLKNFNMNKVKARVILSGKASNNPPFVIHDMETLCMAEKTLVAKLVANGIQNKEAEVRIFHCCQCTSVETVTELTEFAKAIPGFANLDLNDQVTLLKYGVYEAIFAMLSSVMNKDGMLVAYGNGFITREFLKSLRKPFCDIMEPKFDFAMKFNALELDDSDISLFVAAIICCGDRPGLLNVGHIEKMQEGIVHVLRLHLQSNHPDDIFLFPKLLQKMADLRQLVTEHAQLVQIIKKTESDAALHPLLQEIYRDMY
Nuclear receptor subfamily 1 group I member 2 (Homo sapiens), sequence (O75469 whole entry, looked up, the tested form may be a part): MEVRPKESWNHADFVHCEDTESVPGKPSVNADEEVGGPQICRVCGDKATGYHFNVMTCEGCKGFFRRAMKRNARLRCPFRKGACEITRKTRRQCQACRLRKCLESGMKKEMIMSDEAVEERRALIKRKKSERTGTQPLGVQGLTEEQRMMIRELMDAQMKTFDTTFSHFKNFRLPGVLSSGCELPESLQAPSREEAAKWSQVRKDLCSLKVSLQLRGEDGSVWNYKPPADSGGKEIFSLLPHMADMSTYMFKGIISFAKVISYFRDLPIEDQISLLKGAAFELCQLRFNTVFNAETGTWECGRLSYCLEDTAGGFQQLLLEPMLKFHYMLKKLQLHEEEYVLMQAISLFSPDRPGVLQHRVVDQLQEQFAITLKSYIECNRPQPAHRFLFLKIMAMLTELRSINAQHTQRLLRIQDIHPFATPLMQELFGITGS

C=C(C)C(=O)OCC(F)(F)C(F)(F)C(F)(F)F
inactive: [1] | [2] | [3] | [4] | [5] | [6] | [7] | [8] | [9] | [10] | [11] | [12] | [13] | [14] | [15] | [16] | [17]

CC(C)(C)C(=O)CC(=O)C(F)(F)C(F)(F)C(F)(F)F
active: [18] 43.3 µM and 44.3 µM
inactive: [1] | [2] | [3] | [4] | [5] | [6] | [7] | [9] | [10] | [11] | [12] | [13] | [14] | [15] | [16] | [17] | [19]

O=C(O)C=C(C(F)(F)F)C(F)(F)F
inactive: [1] | [2] | [3] | [4] | [6] | [8] | [9] | [10] | [11] | [12] | [13] | [16] | [17] | [19]
active: [4] 68.2 µM | [5] 1.89 µM and 3.02 µM

O=C(O)C(F)(OC(F)(F)C(F)(OC(F)(F)C(F)(F)C(F)(F)F)C(F)(F)F)C(F)(F)F (stereo not drawn)
inactive: [1] | [2] | [3] | [4] | [5] | [6] | [7] | [9] | [20] | [10] | [11] | [12] | [13] | [14] | [15] | [16] | [17] | [19]
active: [11] 108 µM

CCCCCCC(C)OC(=O)CCCCC(=O)OC(C)CCCCCC (stereo not drawn)
inactive: [1] | [2] | [3] | [4] | [5] | [6] | [7] | [9] | [20] | [10] | [11] | [12] | [13] | [18] | [16] | [17]

O=S(=O)(OCCOC(F)(F)F)C(F)(F)F
inactive: [1] | [2] | [3] | [4] | [5] | [6] | [7] | [8] | [9] | [10] | [11] | [12] | [13] | [14] | [18] | [16] | [17] | [19]

CCc1c(Br)c(Br)c(Br)c(Br)c1Br
active: [8] 4.73 µM | [9] 20 µM | [10] 20 µM | [17] 7.09 µM
inactive: [1] | [2] | [3] | [4] | [5] | [6] | [7] | [12] | [13] | [14] | [15] | [18] | [19]

O[Si](c1ccccc1)(c1ccccc1)c1ccccc1
inactive: [3] | [4] | [6] | [7] | [11] | [12] | [13] | [15]
active: [1] 100 µM | [2] 100 µM | [5] 31.1 µM | [9] 32.9 µM | [10] 30.1 µM | [16] 44.4 µM | [17] 0.68 µM

FC(F)(F)C(F)(F)C(F)(F)C(F)(F)C(F)(F)C(F)(F)C(F)(F)Br
inactive: [1] | [2] | [3] | [4] | [5] | [6] | [7] | [9] | [20] | [10] | [11] | [12] | [13] | [15] | [16] | [17] | [19]

C=CC(F)(F)C(F)(F)C(F)(F)C(F)(F)C(F)(F)C(F)(F)C(F)(F)C(F)(F)F
inactive: [1] | [2] | [3] | [4] | [5] | [7] | [9] | [10] | [11] | [12] | [13] | [15] | [16] | [19]

CC/C=C\CCOC(=O)c1ccccc1
inactive: [1] | [2] | [3] | [4] | [5] | [6] | [7] | [11] | [14] | [15] | [16] | [17] | [19]

FC(F)(I)C(F)(F)C(F)(F)C(F)(F)I
inactive: [1] | [2] | [3] | [4] | [6] | [11] | [14] | [17]
active: [5] 33.4 µM | [9] 51.2 µM and 53.9 µM and 47.1 µM | [10] 52.2 µM and 47.2 µM and 45.6 µM | [13] 39.6 µM and 45.6 µM and 52.7 µM | [16] 48.6 µM

CO[Si](OC)(c1ccccc1)c1ccccc1
inactive: [1] | [2] | [3] | [4] | [5] | [6] | [10] | [11] | [13] | [14] | [15] | [16] | [19]
active: [9] 34.8 µM | [17] 15.4 µM
